Screening data as filed in PubChem.
Wnt act: Wnt/beta-catenin pathway activators, primary screen, cell-based, plate reader, single point | Wnt/beta-catenin reporter cell assay, activator | activation, % at 9.35 µM | 300,000 tested, 1.2% active; in the data active means activation above about 30%, passing the limit was not always enough; inconclusive means no clear call, values can overlap the other calls;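 further: 0% = neutral control wells and 100% = positive control wells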
Vif imaging: HIV Vif self-association inhibitors, primary screen, imaging, HEK293T, single point; HEK293T cells, Vif self-association by quenched fluorescence, 24 h; inhibition, % at 7.49 µM; 340,000 tested, 0.35% active; AID 602346, 2012; in the data active means inhibition above about 50%, passing the limit was not always enough; inconclusive means no clear call, values can overlap the other calls; inactive means below about 31%
Glyco luc inh: increase of ERlucT glycosylation luciferase signal, primary screen, N-linked glycosylation inhibitor project, D54 ERlucT cells, luminescence, set 2; 360,000 tested, 0.23% active; reporter increase, % at 12.5 µM; AID 588692, 2011; D54 ERlucT glycosylation luciferase reporter, 24 h; percent of 100 nM tunicamycin response;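 active means mean luciferase reporter signal, scaled so untreated is 0 and the glycosylation-blocking control 100, at or above a set limit in every replicate; inconclusive means mean reaches the limit but not every replicate does; inactive means mean below the limit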;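 further: luciferase carries N-glycosylation sites so blocking glycosylation raises the light; 0% = median of neutral control wells and 100% = median of 100 nM tunicamycin wells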
PvdQ inh: P. aeruginosa PvdQ acylase inhibitors, primary screen, biochemical, fluorescence, plate reader and imaging, single point; PvdQ acylase [Pseudomonas aeruginosa LESB58]; inhibition, % at 10 µM; AID 488965, 2010; 340,000 tested, 0.063% active; purified PvdQ acylase; in the data active means inhibition above about 30%, passing the limit was not always enough; inconclusive means no clear call, values can overlap the other calls;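 further: 0% = vehicle neutral wells and 100% = reference inhibitor wells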
MITF TRPM1 HTS: activators of MITF-driven TRPM1 promoter reporter, primary screen, cell-based, SK-MEL-5, luciferase, single point | SK-MEL-5 TRPM1-promoter luciferase, 24 h; % of positive control, neutral wells = 0 | activation, % at 12.5 µM | 300,000 tested, 0.75% active | AID 588334, 2011;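 active means mean activation of at least 80% with every replicate also reaching 80%; inconclusive means mean reaches 80% but some replicate falls short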;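 further: 0% = neutral control wells and 100% = parthenolide positive control wells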
esBAF inh: Bmi1 luciferase reporter increase in mESCs, primary screen, esBAF inhibitor project, mouse ES cells, Bmi1 luciferase knock-in, single point; 24 h; 100% = twice the neutral-well signal; reporter increase, % at 12.5 µM; 350,000 tested, 2% active; AID 602393, 2012; in the data active means activation above about 40%; inconclusive means no clear call, values can overlap the other calls;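 further: 0% = median of the plate's neutral control wells and 100% = double that signal; a rise in the Bmi1 reporter signal indicates esBAF inhibition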
An asterisk follows results filed as active; u = inconclusive; x = not tested or not shown. Rows were chosen to be rich in hits. Some 2.9% of all compounds tested hit in one or more screens of this group.

SMILES	Wnt act	Vif imaging	Glyco luc inh	PvdQ inh	MITF TRPM1 HTS	esBAF inh
CC(C)(C)NC(=O)NC(=O)COc1ccccc1C#N	40*	-3	-13	-7	121*	40
Cc1ccc(S(=O)(=O)/N=C2\C=C(NS(=O)(=O)c3ccccc3)C(=O)c3ccccc32)cc1	10	15	5	4	-27	-1
COC(=O)C[C@H]1CC[C@H]2[C@@H](COC[C@@H](O)CN2C(=O)Nc2cccc(F)c2)O1	x	x	x	x	x	50*
O=C(CC1SC2=NCCN2C1=O)Nc1ccc(Br)cc1 (stereo unspecified)	x	53*	2	-14	-9	-5
CC(Oc1ccc(Cl)cc1Cl)c1nc(-c2ccccn2)no1 (stereo unspecified)	x	-3	0	-12	131*	103*
O=C1CNC(=S)N1CCc1ccc(O)c(O)c1	50*	-4	-1	x	x	x
c1ccc2c(COn3nnc4ccccc43)cccc2c1	x	-2	-2	-11	64	56*
COc1ccc(NC(=O)c2c(Cl)nc3ccccn23)cc1	x	20	3	-10	6	4
C[C@H]1CN([C@@H](C)CO)C(=O)c2cc(-c3ccc(C(=O)N(C)C)cc3)cnc2O[C@@H]1CN(C)C(=O)c1ccncc1	x	x	x	x	x	-3
Cn1cnc2cc(NCc3ccccc3Cl)ccc21	14	-2	-3	-20	u	51*
O=C(Cc1ccccc1)Nc1ccc(NC(=O)c2ccccc2)nc1	17	2	-2	-7	75	56*
O=c1c2ccccc2c2ccccc2c(=O)n1-c1ccccc1	15	1	3	-9	-6	x
COCCOC(=O)/C(=C/c1ccc(OC(=O)c2ccccc2)cc1)C(C)=O	x	-6	2	-7	5	0
CCCCNC(=O)c1cc(-c2ccc(F)cc2)on1	-2	9	37*	-8	15	21
CCC(=O)Nc1ccc2nc(C3CC3)n(Cc3ccccc3)c(=O)c2c1	x	4	-1	-4	u	x
Cc1ccc(S(=O)(=O)Nc2cccc3c2O[C@H](CN(C)Cc2ccccc2)[C@@H](C)CN([C@@H](C)CO)C3=O)cc1	x	x	x	x	x	2
C[C@@H]1CN([C@@H](C)CO)C(=O)c2cccc(NC(=O)NC3CCCCC3)c2O[C@H]1CN(C)Cc1ccc(C(=O)O)cc1	x	x	x	x	x	-1
Cc1ccc(-c2csc3nc(CN(C)Cc4ccccc4)[nH]c(=O)c23)cc1	-2	-3	0	-4	5	0
Nc1nc(SCC(=O)N2CCc3ccccc3C2)[nH]c(=O)c1-c1ccccc1	11	-3	-2	-6	4	56*
COc1ccc(C(=O)Nc2ccc3c(c2)nc(CCNC(=O)c2ccco2)n3C)cc1	16	-7	-3	-9	37	48*
Cc1ccc(Nc2ncnc3c2oc2ccccc23)cc1	x	-12	-7	-1	19	47*
O=C(Cn1cnc2ccccc2c1=O)c1ccc2ccccc2c1	x	-1	3	-7	52	35
O=C(C[C@@H]1CC[C@H](NC(=O)Nc2ccc3c(c2)OCO3)[C@@H](CO)O1)NCCCN1CCOCC1	x	x	x	x	x	-2
COc1ccccc1-c1noc(-c2ccco2)n1	-2	-1	0	0	90*	21
COc1nc(C)ccc1-c1noc(-c2cccs2)n1	-3	-1	-10	-6	x	x
SMILES	Wnt act	Vif imaging	Glyco luc inh	PvdQ inh	MITF TRPM1 HTS	esBAF inh
O=C(c1ncn(Cc2ccccc2)c1C(=O)N1CCN(c2ccccc2)CC1)N1CCN(c2ccccc2)CC1	-2	0	50*	-13	1	5
CO[C@H]1CN(C)C(=O)c2cc(NC(=O)Cc3ccccc3)ccc2OC[C@@H](C)N(CC2CC2)C[C@@H]1C	x	x	x	x	x	0
Cc1ccc(NC(=O)CSc2nnc(-c3ccccn3)n2C)cc1	-4	-3	2	-5	12	2
CO[C@H]1CN(C)C(=O)c2ccc(NS(C)(=O)=O)cc2OC[C@@H](C)N(Cc2nccs2)C[C@H]1C	x	x	x	x	x	-1
C=CCn1c(SCC(=O)c2ccc(O)c(O)c2)nnc1-c1ccccc1OC	-3	54*	-4	2	5	-4
COc1ccccc1C(=O)Nc1ccc2c(c1)C(=O)N(C)[C@@H]1CC[C@@H](CC(=O)NCc3ccc(Cl)c(Cl)c3)O[C@@H]1CO2	x	x	x	x	x	3
O=C(C[C@@H]1CC[C@@H]2[C@H](COC[C@H](O)CN2C(=O)c2ccc(F)cc2)O1)NCc1cccc(F)c1	x	x	x	x	x	0
Cc1ccc(NC(=O)Nc2cccs2)cc1	x	10	-1	-3	60	36
O=C(c1ccc(Cl)c(S(=O)(=O)N2CCCCC2)c1)N1CCN(Cc2ccccc2)CC1	-3	-23	29*	4	-16	2
O=C(N/N=C/c1cn(-c2ccccc2)nc1-c1ccc2c(c1)OCCO2)c1ccncc1	15	29	-4	-18	9	53*
COc1ccc(S(=O)(=O)N(C)C[C@@H]2OCCCC[C@@H](C)Oc3ccc(NC(=O)c4ccccc4)cc3C(=O)N([C@H](C)CO)C[C@H]2C)cc1	x	x	x	x	x	-2
COc1ccc(C(=O)Nc2ccccc2C(N)=O)cc1	x	5	-1	-13	83*	33
CCCc1cc(C(=O)NCc2ccccc2)no1	5	-2	0	-7	x	23
Cc1cc(-c2ccccc2)n(-c2ccccc2)n1	10	9	-2	-23	x	51*
CNC(=O)C[C@H]1CC[C@H]2[C@H](COc3ccc(NC(=O)c4ccc(OC)cc4)cc3C(=O)N2C)O1	x	x	x	x	x	0
Cc1cccc(Cc2nnc(CCC(=O)N3CCCCC3c3nccs3)o2)c1 (stereo unspecified)	-1	-8	-1	7	9	x
Cc1ccc(S(=O)(=O)N2CC[C@@H]3[C@@H](CO)Nc4ccc(-c5cccc(C(=O)N(C)C)c5)cc4[C@@H]32)cc1	x	x	x	x	x	4
COc1ccc(NC(=O)Nc2ccc3c(c2)C(=O)N([C@@H](C)CO)C[C@@H](C)[C@H](CN(C)Cc2ccccc2)OCCCC[C@H](C)O3)cc1	x	x	x	x	x	3
Cc1cc(C)cc(-n2c(C)cc(C(=O)CSc3nnnn3C)c2C)c1	x	-10	-1	-7	16	26
O=C(Nc1ccc2nc(-c3ccc(Br)o3)[nH]c2c1)c1cccs1	x	-6	-3	-8	48	49*
CCN(c1ccccc1)S(=O)(=O)c1ccc(C(=O)NC2CCCCC2)cc1	-2	-14	-3	x	x	-3
CC1(C)NC(=O)N(CCOCCOc2ccc3ccccc3c2Br)C1=O	17	-1	1	-16	20	u
C[C@H](CO)N1C[C@H](C)[C@@H](CN(C)C(=O)NC2CCCCC2)Oc2c(NC(=O)c3nc4ccccc4s3)cccc2C1=O	x	x	x	x	x	0
